# According to publication PMC4336329 (PLoS ONE, 2015):
# Hit rate of the full screen: of about 310,000 compounds, about 14,000 (4.5%) showed an effect of 50% or more. The effect is printed as a negative number. This is one part of a sample in which strong results are shown more often than they occur.
# Target: human ether-à-go-go-related gene (hERG) potassium channel (human, UniProt Q12809)
# Assay: primary screen, population patch clamp on CHO cells stably expressing hERG; higher = less effect of the substance
# 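Further: peak tail current of the secondary pulse compared with the same well before compound.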
# human ether-à-go-go-related gene (hERG) potassium channel, sequence (Q12809 whole entry, looked up): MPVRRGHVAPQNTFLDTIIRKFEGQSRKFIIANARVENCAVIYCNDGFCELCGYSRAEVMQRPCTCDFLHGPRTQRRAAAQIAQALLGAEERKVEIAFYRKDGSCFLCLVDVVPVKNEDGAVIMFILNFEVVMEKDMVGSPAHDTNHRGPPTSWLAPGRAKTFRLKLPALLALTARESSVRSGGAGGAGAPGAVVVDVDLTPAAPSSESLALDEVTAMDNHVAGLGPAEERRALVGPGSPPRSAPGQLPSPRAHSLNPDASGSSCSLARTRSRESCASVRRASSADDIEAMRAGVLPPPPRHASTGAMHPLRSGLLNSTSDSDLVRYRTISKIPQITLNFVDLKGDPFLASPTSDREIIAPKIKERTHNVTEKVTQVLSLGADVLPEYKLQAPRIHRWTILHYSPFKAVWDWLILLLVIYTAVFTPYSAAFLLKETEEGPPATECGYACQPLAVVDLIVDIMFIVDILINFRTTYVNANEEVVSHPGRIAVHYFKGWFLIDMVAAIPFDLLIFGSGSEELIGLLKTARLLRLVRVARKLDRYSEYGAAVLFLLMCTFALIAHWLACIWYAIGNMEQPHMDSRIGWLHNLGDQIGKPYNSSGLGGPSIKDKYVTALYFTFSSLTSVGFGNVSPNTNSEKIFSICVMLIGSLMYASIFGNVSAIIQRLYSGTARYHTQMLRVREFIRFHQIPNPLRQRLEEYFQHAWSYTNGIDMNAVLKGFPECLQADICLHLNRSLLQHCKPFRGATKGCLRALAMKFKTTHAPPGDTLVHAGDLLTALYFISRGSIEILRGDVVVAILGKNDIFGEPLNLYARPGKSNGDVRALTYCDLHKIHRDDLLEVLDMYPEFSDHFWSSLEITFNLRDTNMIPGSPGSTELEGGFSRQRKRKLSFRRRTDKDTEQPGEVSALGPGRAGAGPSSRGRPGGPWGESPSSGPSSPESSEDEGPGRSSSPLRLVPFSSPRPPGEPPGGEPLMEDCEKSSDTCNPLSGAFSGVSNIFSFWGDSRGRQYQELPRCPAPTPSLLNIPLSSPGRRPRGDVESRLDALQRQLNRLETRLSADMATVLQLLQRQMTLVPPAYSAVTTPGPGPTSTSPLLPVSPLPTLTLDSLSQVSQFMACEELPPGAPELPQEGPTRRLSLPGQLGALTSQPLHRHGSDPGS
row,SMILES,"hERG current change (%, negative = inhibition) at 10uM"
1,CN1CCN(CC(=O)Nc2ccc(Cl)cc2C(=O)c2ccccc2)CC1,-77.2%
2,Cc1ccc(N(Cc2ccccc2)C(=O)c2ccc(C)c(S(=O)(=O)N3CCOCC3)c2)cc1,-18%
3,CCOC(=O)Nc1cccc(NC(=O)c2ccccc2F)c1,7.84%
4,Cc1ccc(C(=O)CN(CCC(=O)O)S(=O)(=O)c2ccc([N+](=O)[O-])cc2)cc1,-25.7%
5,CCOC(=O)C1CCCN(C(=O)c2cnn3c(C(F)F)cc(-c4ccc(C)cc4)nc23)C1 (stereo not drawn),-38.4%
6,CC(C)CNc1c2c(nc3ccccc13)CCC2.Cl,-69.2%
7,COCCn1c(=N)c(S(=O)(=O)c2ccc(F)cc2)cc2c(=O)n3cccc(C)c3nc21,-22.5%
8,CCCc1ccc(OCc2ccc(C(=O)O)o2)c(OC)c1,8.51%
9,COc1cc(C(=O)N/N=C/c2coc3ccc(Cl)cc3c2=O)ccc1O,14.2%
10,CCCn1c(=O)n(C)c(=O)c2c(SCC(=O)NCC(c3ccccc3)N(C)C)nc(CC(C)C)nc21 (stereo not drawn),-66.1%
11,C/C(O)=C(\C#N)P(=O)(c1ccccc1)c1ccccc1,11.6%
12,COc1cccc(OC)c1OCC(O)CN1CCN(c2ccccc2F)CC1.Cl (stereo not drawn),-12.2%
13,O=C(NCCN1CCOCC1)c1ccc(CS(=O)(=O)c2c(Cl)cccc2Cl)o1,0.302%
14,COc1ccc(Cl)cc1Nc1nc(C)cc(C)c1C(N)=O,14.3%
15,Cc1ccc(C(=O)N2CCN(c3ccccn3)CC2)cc1Cl,-3.65%
16,CC(NC(=O)/C=C/c1ccco1)c1nc2ccccc2n1Cc1c(Cl)cccc1Cl (stereo not drawn),-11%
17,O=C(c1ccccc1-c1nc(-c2ccccc2)no1)N1CCCC1,-4.86%
18,CCOC(=O)C1(CCOc2ccccc2)CCN(Cc2cc(OC)ccc2OC)CC1,-73.2%
19,COc1ccccc1C1=NCc2nnc(CSC)n2-c2ccc(Cl)cc21,-19.1%
20,COc1ccccc1-c1nnc(NC(=O)C2=COCCO2)o1,14.3%
21,C#CC[N+]1(CC#Cc2ccccc2)CCCC1.[I-],-1.53%
